Experimental data published in PubChem BioAssay AID1159580 (chemical genetic matrix, 2015).
About 2,000 (36%) of roughly 5,500 compounds were called active. About 18% were inconclusive and are not listed. Cut-off read from the data, not from the text of the source: active = normalized growth mostly below about 0.91 (no sharp cut-off); inconclusive = no clear call, values can overlap the other calls; inactive = mostly above about 0.92. The list shows a part of the results.

Experiment: chemical genetic growth profiling, strain panel (AID 1159580);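 note: tested at 20 µM; growth read once vehicle control cultures reached saturation at 30 °C; 1 = growth at the plate median or of vehicle wells; lower values mean less growth of the strain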
Settings: S. cerevisiae deletion strains, growth OD
[1] = locus YDL101C, strain DUN1, stronger effect = lower value
[2] = locus YHR030C, strain SLT2, stronger effect = lower value

Measured: normalized growth

O=C(Nc1ccc(F)c(Cl)c1)c1ccccc1O
active: locus YBL105C, strain PKC1, stronger effect = lower value 0.897 | locus YBR135W, strain CKS1, stronger effect = lower value 0.888 | locus YDL017W, strain CDC7, stronger effect = lower value 0.895 | locus YDL108W, strain KIN28, stronger effect = lower value 0.896 | locus YDL132W, strain cdc53, stronger effect = lower value 0.879 | locus YDR052C, strain DBF4, stronger effect = lower value 0.884 | locus YDR226W, strain ADK1, stronger effect = lower value 0.877 | locus YFL009W, strain cdc4, stronger effect = lower value 0.888 | locus YFR003C, strain YPI1, stronger effect = lower value 0.897 | locus YFR028C, strain CDC14, stronger effect = lower value 0.884 | [2] 0.768 | locus YJR016C, strain ILV3, stronger effect = lower value 0.895 | locus YKL193C, strain SDS22, stronger effect = lower value 0.885 | locus YLR113W, strain HOG1, stronger effect = lower value 0.669 | locus YNL006W, strain LST8, stronger effect = lower value 0.893 | locus YPL209C, strain IPL1, stronger effect = lower value 0.895 | locus YPL256C, strain CLN2, stronger effect = lower value 0.756 | locus YPR025C, strain CCL1, stronger effect = lower value 0.894
inactive: locus YAR019C, strain CDC15, stronger effect = lower value 0.9 | locus YBR136W, strain MEC1, stronger effect = lower value 0.899 | locus YBR160W, strain CDC28, stronger effect = lower value 0.899 | locus YDL028C, strain MPS1, stronger effect = lower value 0.897 | [1] 0.951 | locus YDL214C, strain PRR2, stronger effect = lower value 0.83 | locus YDR054C, strain cdc34, stronger effect = lower value 0.885 | locus YDR477W, strain SNF1, stronger effect = lower value 0.834 | locus YER123W, strain YCK3, stronger effect = lower value 0.76 | locus YER133W, strain GLC7, stronger effect = lower value 0.862 | locus YFL029C, strain CAK1, stronger effect = lower value 0.884 | locus YFR019W, strain FAB1, stronger effect = lower value 0.904 | locus YGR040W, strain KSS1, stronger effect = lower value 0.819 | locus YGR052W, strain FMP48, stronger effect = lower value 0.8 | locus YGR092W, strain DBF2, stronger effect = lower value 0.519 | locus YHR079C, strain IRE1, stronger effect = lower value 0.632 | locus YHR082C, strain KSP1, stronger effect = lower value 0.76 | locus YHR205W, strain SCH9, stronger effect = lower value 0.747 | locus YIL147C, strain SLN1, stronger effect = lower value 0.895 | locus YJL095W, strain BCK1, stronger effect = lower value 0.676 | locus YJL128C, strain PBS2, stronger effect = lower value 0.846 | locus YJL157C, strain FAR1, stronger effect = lower value 0.803 | locus YJR066W, strain TOR1 (second series), stronger effect = lower value 0.882 | locus YJR066W, strain TOR1, stronger effect = lower value 0.745 | locus YKL048C, strain ELM1, stronger effect = lower value 0.893 | locus YKL067W, strain YNK1, stronger effect = lower value 0.825 | locus YKL101W, strain HSL1, stronger effect = lower value 0.807 | locus YKL203C, strain TOR2, stronger effect = lower value 0.863 | locus YLR133W, strain CKI1, stronger effect = lower value 0.762 | locus YLR403W, strain SFP1, stronger effect = lower value 0.743 | locus YML070W, strain DAK1, stronger effect = lower value 0.777 | locus YMR001C, strain CDC5, stronger effect = lower value 0.891 | locus YMR205C, strain PFK2 (second series), stronger effect = lower value 0.769 | locus YMR277W, strain FCP1, stronger effect = lower value 0.9 | locus YNL020C, strain ARK1, stronger effect = lower value 0.745 | locus YNL161W, strain CBK1, stronger effect = lower value 0.904 | locus YNL183C, strain NPR1, stronger effect = lower value 0.759 | locus YNL207W, strain RIO2, stronger effect = lower value 0.893 | locus YNL222W, strain SSU72, stronger effect = lower value 0.906 | locus YNL307C, strain MCK1 (second series), stronger effect = lower value 0.833 | locus YOL078W, strain AVO1, stronger effect = lower value 0.897 | locus YOL136C, strain PFK27, stronger effect = lower value 0.846 | locus YOR061W, strain CKA2, stronger effect = lower value 0.842 | locus YOR119C, strain RIO1, stronger effect = lower value 0.936 | locus YOR231W, strain MKK1, stronger effect = lower value 0.829 | locus YOR329C, strain SCD5, stronger effect = lower value 0.913 | locus YPL031C, strain PHO85, stronger effect = lower value 0.796 | locus YPL153C, strain RAD53, stronger effect = lower value 0.799 | locus YPL204W, strain HRR25, stronger effect = lower value 0.797 | locus YPR106W, strain ISR1, stronger effect = lower value 0.911 | locus YPR111W, strain DBF20, stronger effect = lower value 0.887 | strain NNK1, stronger effect = lower value 0.899 | strain TSCII, stronger effect = lower value 0.892

NNC(=O)c1ccccc1O
inactive: locus YBR229C, strain ROT2, stronger effect = lower value 0.986 | [1] 0.975 | locus YDL134C, strain PPH21, stronger effect = lower value 0.988 | locus YDR150W, strain NUM1, stronger effect = lower value 0.892 | locus YEL061C, strain CIN8, stronger effect = lower value 0.965 | locus YGR078C, strain PAC10, stronger effect = lower value 1.01 | locus YGR229C, strain SMI1, stronger effect = lower value 0.989 | [2] 1.03 | locus YHR087W, strain rtc3, stronger effect = lower value 0.99 | locus YJR043C, strain POL32, stronger effect = lower value 0.96 | locus YJR075W, strain HOC1, stronger effect = lower value 1.02 | locus YKL190W, strain CNB1, stronger effect = lower value 0.983 | locus YLR039C, strain RIC1, stronger effect = lower value 0.958 | locus YLR058C, strain SHM2 (second series), stronger effect = lower value 1 | locus YLR085C, strain ARP6, stronger effect = lower value 0.962 | locus YLR262C, strain YPT6, stronger effect = lower value 0.975 | locus YML094W, strain GIM5, stronger effect = lower value 0.963 | locus YMR219W, strain ESC1, stronger effect = lower value 0.996 | locus YMR263W, strain SAP30, stronger effect = lower value 1.01 | locus YNL153C, strain GIM3, stronger effect = lower value 1.01 | locus YNL298W, strain CLA4 (second series), stronger effect = lower value 0.976 | locus YNL322C, strain KRE1, stronger effect = lower value 1.01 | locus YNR030W, strain Alg12, stronger effect = lower value 1.01 | locus YPL055C, strain LGE1, stronger effect = lower value 0.916 | locus YPL241C, strain CIN2, stronger effect = lower value 1.11 | locus YPR135W, strain CTF4, stronger effect = lower value 0.956
